These results are taken from publication PMC12864922, “TDP-43 directly inhibits mRNA accumulation in neurites through modulation of mRNA stability”.

The labels stand for the following.
B1: ENSMUSG00000043670.203|Diras1 (ssRNA)
RNA: GGGAGUUCUACAGUCCGACGAUCGCUUCGAUAUCCGCAUGCUAGGGCCUGUGUCCCACCCAGAUGAGGGUGACUUAGAAUUCUGUGUUUAUGUGCCUGUGUGUGUGGAUGGGUGUGUGUCUGUCUUGGGAUGGGGUGUUCUUGCACCACUUUGUGUUCUUAGUGAGACCACAGUGUAAGUGGCCGUGUGUGUGUGUGGGGGGGGGCACCUAGACAUUGUGGUGUGUCUGUAUGGCUCUGUGUUUUCAGGGGUGGGUGACACAGGCCUGUCUGAUGAGCACCAGGUCUGUUCCAGGCUGUGGCACUCUUGCGGUCGCACUAGUGUGGAAUUCUCGGGUGUCAAGG
B2: ENSMUSG00000043670.208|Diras1 (ssRNA)
RNA: GGGAGUUCUACAGUCCGACGAUCGCUUCGAUAUCCGCAUGCUAUUAGAAUUCUGUGUUUAUGUGCCUGUGUGUGUGGAUGGGUGUGUGUCUGUCUUGGGAUGGGGUGUUCUUGCACCACUUUGUGUUCUUAGUGAGACCACAGUGUAAGUGGCCGUGUGUGUGUGUGGGGGGGGGCACCUAGACAUUGUGGUGUGUCUGUAUGGCUCUGUGUUUUCAGGGGUGGGUGACACAGGCCUGUCUGAUGAGCACCAGGUCUGUUCCAGGCUGUGGCAAGCUGGCUCCUGGCUCAGAAGUGACAAAGCCUCUUGCGGUCGCACUAGUGUGGAAUUCUCGGGUGUCAAGG
B3: ENSMUSG00000043670.209|Diras1 (ssRNA)
RNA: GGGAGUUCUACAGUCCGACGAUCGCUUCGAUAUCCGCAUGCUAUUCUGUGUUUAUGUGCCUGUGUGUGUGGAUGGGUGUGUGUCUGUCUUGGGAUGGGGUGUUCUUGCACCACUUUGUGUUCUUAGUGAGACCACAGUGUAAGUGGCCGUGUGUGUGUGUGGGGGGGGGCACCUAGACAUUGUGGUGUGUCUGUAUGGCUCUGUGUUUUCAGGGGUGGGUGACACAGGCCUGUCUGAUGAGCACCAGGUCUGUUCCAGGCUGUGGCAAGCUGGCUCCUGGCUCAGAAGUGACAAAGCUGCAGUCUCUUGCGGUCGCACUAGUGUGGAAUUCUCGGGUGUCAAGG
B4: ENSMUSG00000043670.211|Diras1 (ssRNA)
RNA: GGGAGUUCUACAGUCCGACGAUCGCUUCGAUAUCCGCAUGCUAGUGCCUGUGUGUGUGGAUGGGUGUGUGUCUGUCUUGGGAUGGGGUGUUCUUGCACCACUUUGUGUUCUUAGUGAGACCACAGUGUAAGUGGCCGUGUGUGUGUGUGGGGGGGGGCACCUAGACAUUGUGGUGUGUCUGUAUGGCUCUGUGUUUUCAGGGGUGGGUGACACAGGCCUGUCUGAUGAGCACCAGGUCUGUUCCAGGCUGUGGCAAGCUGGCUCCUGGCUCAGAAGUGACAAAGCUGCAGUACAGAGGCCUCACUCUUGCGGUCGCACUAGUGUGGAAUUCUCGGGUGUCAAGG
B5: ENSMUSG00000043670.210|Diras1 (ssRNA)
RNA: GGGAGUUCUACAGUCCGACGAUCGCUUCGAUAUCCGCAUGCUAGUUUAUGUGCCUGUGUGUGUGGAUGGGUGUGUGUCUGUCUUGGGAUGGGGUGUUCUUGCACCACUUUGUGUUCUUAGUGAGACCACAGUGUAAGUGGCCGUGUGUGUGUGUGGGGGGGGGCACCUAGACAUUGUGGUGUGUCUGUAUGGCUCUGUGUUUUCAGGGGUGGGUGACACAGGCCUGUCUGAUGAGCACCAGGUCUGUUCCAGGCUGUGGCAAGCUGGCUCCUGGCUCAGAAGUGACAAAGCUGCAGUACAGAGCUCUUGCGGUCGCACUAGUGUGGAAUUCUCGGGUGUCAAGG
B6: ENSMUSG00000043670.212|Diras1 (ssRNA)
RNA: GGGAGUUCUACAGUCCGACGAUCGCUUCGAUAUCCGCAUGCUAGUGUGUGUGGAUGGGUGUGUGUCUGUCUUGGGAUGGGGUGUUCUUGCACCACUUUGUGUUCUUAGUGAGACCACAGUGUAAGUGGCCGUGUGUGUGUGUGGGGGGGGGCACCUAGACAUUGUGGUGUGUCUGUAUGGCUCUGUGUUUUCAGGGGUGGGUGACACAGGCCUGUCUGAUGAGCACCAGGUCUGUUCCAGGCUGUGGCAAGCUGGCUCCUGGCUCAGAAGUGACAAAGCUGCAGUACAGAGGCCUCAGUGUGACUCUUGCGGUCGCACUAGUGUGGAAUUCUCGGGUGUCAAGG
B7: ENSMUSG00000043670.198|Diras1 (ssRNA)
RNA: GGGAGUUCUACAGUCCGACGAUCGCUUCGAUAUCCGCAUGCUAGAGACUGUCCAGGAGACUUGAGUGGCUCCUGGGCCUGUGUCCCACCCAGAUGAGGGUGACUUAGAAUUCUGUGUUUAUGUGCCUGUGUGUGUGGAUGGGUGUGUGUCUGUCUUGGGAUGGGGUGUUCUUGCACCACUUUGUGUUCUUAGUGAGACCACAGUGUAAGUGGCCGUGUGUGUGUGUGGGGGGGGGCACCUAGACAUUGUGGUGUGUCUGUAUGGCUCUGUGUUUUCAGGGGUGGGUGACACAGGCCUGUCUGACUCUUGCGGUCGCACUAGUGUGGAAUUCUCGGGUGUCAAGG
B8: ENSMUSG00000043670.203|Diras1|6:10;40:44;54:63;69:76;109:113;142:154;178:183;186:190;195:199 (ssRNA)
RNA: GGGAGUUCUACAGUCCGACGAUCGCUUCGAUAUCCGCAUGCUAGGGCCACACACCCACCCAGAUGAGGGUGACUUAGAAUUCACACAUUAUGUGCCACACACACACGAUGGCACACACACUGUCUUGGGAUGGGGUGUUCUUGCACCACUUACACAUCUUAGUGAGACCACAGUGUAAGUGGCCCACACACACACACGGGGGGGGCACCUAGACAUUGUGCACACACUCAUACGCUCACACAUUUCAGGGGUGGGUGACACAGGCCUGUCUGAUGAGCACCAGGUCUGUUCCAGGCUGUGGCACUCUUGCGGUCGCACUAGUGUGGAAUUCUCGGGUGUCAAGG
B9: ENSMUSG00000043670.205|Diras1 (ssRNA)
RNA: GGGAGUUCUACAGUCCGACGAUCGCUUCGAUAUCCGCAUGCUACACCCAGAUGAGGGUGACUUAGAAUUCUGUGUUUAUGUGCCUGUGUGUGUGGAUGGGUGUGUGUCUGUCUUGGGAUGGGGUGUUCUUGCACCACUUUGUGUUCUUAGUGAGACCACAGUGUAAGUGGCCGUGUGUGUGUGUGGGGGGGGGCACCUAGACAUUGUGGUGUGUCUGUAUGGCUCUGUGUUUUCAGGGGUGGGUGACACAGGCCUGUCUGAUGAGCACCAGGUCUGUUCCAGGCUGUGGCAAGCUGGCUCCUGCUCUUGCGGUCGCACUAGUGUGGAAUUCUCGGGUGUCAAGG
B10: ENSMUSG00000043670.207|Diras1 (ssRNA)
RNA: GGGAGUUCUACAGUCCGACGAUCGCUUCGAUAUCCGCAUGCUAGGUGACUUAGAAUUCUGUGUUUAUGUGCCUGUGUGUGUGGAUGGGUGUGUGUCUGUCUUGGGAUGGGGUGUUCUUGCACCACUUUGUGUUCUUAGUGAGACCACAGUGUAAGUGGCCGUGUGUGUGUGUGGGGGGGGGCACCUAGACAUUGUGGUGUGUCUGUAUGGCUCUGUGUUUUCAGGGGUGGGUGACACAGGCCUGUCUGAUGAGCACCAGGUCUGUUCCAGGCUGUGGCAAGCUGGCUCCUGGCUCAGAAGUGACUCUUGCGGUCGCACUAGUGUGGAAUUCUCGGGUGUCAAGG

In all, about 9,900 sequences were measured (“r (bound/input frequency ratio)”: median about 0.7, highest 2% from about 6.5 on). The sample holds the highest values, similar sequences and a random draw of the others, so the mix is not that of the screen.

The target in the experiment is TDP-43 (Homo sapiens, UniProt Q13148 1-414). Briefly: RNA Bind-n-Seq with designed 260-mer pool; 25 mM Tris-HCl, 150 mM KCl, 3 mM MgCl2, BSA (printed 500 mg/mL), 20 units/mL SUPERase IN; pH not stated; 500 nM RNA pool, 1 h, 4 C; TDP-43 5, 50, 500 nM; high values mean tight binding. Conditions: protein: recombinant; tags: SBP (GST cleaved off with PreScission; pGEX-GST-SBP). In a few lines: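 Duplicate measurements used two independent batches of recombinant SBP-tagged TDP-43, which was captured on streptavidin beads at 5, 50 or 500 nM. The beads were incubated with 500 nM of an in vitro-transcribed 260-nt 3′ UTR oligo pool for 1 h at 4 °C in 25 mM Tris-HCl, 150 mM KCl, 3 mM MgCl2, BSA and SUPERase IN. After washing, biotin elution, reverse transcription, PCR amplification and sequencing, binding was expressed as R: each oligo's normalized read abundance in the bound sample over its abundance in input.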
TDP-43, sequence (Q13148 whole entry): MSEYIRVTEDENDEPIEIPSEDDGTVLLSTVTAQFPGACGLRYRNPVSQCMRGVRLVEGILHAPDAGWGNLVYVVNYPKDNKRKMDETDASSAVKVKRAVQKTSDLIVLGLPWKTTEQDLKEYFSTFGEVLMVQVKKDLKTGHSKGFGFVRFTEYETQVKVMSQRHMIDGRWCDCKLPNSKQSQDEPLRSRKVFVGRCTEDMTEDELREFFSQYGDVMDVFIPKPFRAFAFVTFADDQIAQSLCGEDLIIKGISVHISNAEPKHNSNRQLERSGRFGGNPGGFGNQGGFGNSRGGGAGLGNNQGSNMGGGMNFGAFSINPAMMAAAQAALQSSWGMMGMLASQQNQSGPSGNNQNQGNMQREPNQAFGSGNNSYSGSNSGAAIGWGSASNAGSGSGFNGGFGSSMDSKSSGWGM
Regarding B1, the binding signal is 7.32 R (bound/input frequency ratio). Take B2: the binding signal was 7.79 R (bound/input frequency ratio). Consider B3, for which the binding signal is 5.23 R (bound/input frequency ratio). Take B4: the binding signal is 5.36 R (bound/input frequency ratio). Turning to B5, the binding signal is 5.7 R (bound/input frequency ratio). The result for B6 reads 6.14 R (bound/input frequency ratio); that for B7, 4.93 R (bound/input frequency ratio). As to B8, the binding signal is 1.5 R (bound/input frequency ratio).

For B9, the binding signal is 7.36 R (bound/input frequency ratio). For B10, the binding signal was 8.86 R (bound/input frequency ratio).
